Data: PubChem BioAssay AID1159580 (chemical genetic matrix, 2015)
In all, about 5,500 compounds went through this assay and about 2,000 (36%) were called active. Roughly 18% stayed inconclusive and do not appear here. Rule as the data show it: active = normalized growth mostly below about 0.91 (no sharp cut-off); inconclusive = no clear call, values can overlap the other calls; inactive = mostly above about 0.92. Some of the results follow.

Test: chemical genetic growth profiling, strain panel (AID 1159580);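 also: tested at 20 µM; growth read once vehicle control cultures reached saturation at 30 °C; 1 = growth at the plate median or of vehicle wells; lower values mean less growth of the strain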
Details: growth OD
[1] = S. cerevisiae deletion strains, locus YCL061C, strain MRC1, stronger effect = lower value
[2] = S. cerevisiae deletion strains, locus YHR030C, strain SLT2, stronger effect = lower value

Measured: normalized growth

C/C(=C\C(=O)Nc1ccc(F)cc1)Nc1ccc(F)cc1
inactive: S. cerevisiae deletion strains, locus YAL013W, strain DEP1, stronger effect = lower value 1 | S. cerevisiae deletion strains, locus YBR229C, strain ROT2, stronger effect = lower value 1.01 | [1] 1.04 | S. cerevisiae deletion strains, locus YDL101C, strain DUN1, stronger effect = lower value 1.05 | S. cerevisiae deletion strains, locus YDR150W, strain NUM1, stronger effect = lower value 1.04 | S. cerevisiae deletion strains, locus YEL061C, strain CIN8, stronger effect = lower value 0.973 | S. cerevisiae deletion strains, locus YGR078C, strain PAC10, stronger effect = lower value 1.03 | S. cerevisiae deletion strains, locus YGR229C, strain SMI1, stronger effect = lower value 0.979 | [2] 1.02 | S. cerevisiae deletion strains, locus YHR087W, strain rtc3, stronger effect = lower value 0.971 | S. cerevisiae deletion strains, locus YJR043C, strain POL32, stronger effect = lower value 1.02 | S. cerevisiae deletion strains, locus YJR075W, strain HOC1, stronger effect = lower value 1 | S. cerevisiae deletion strains, locus YKL190W, strain CNB1, stronger effect = lower value 1.01 | S. cerevisiae deletion strains, locus YLR039C, strain RIC1, stronger effect = lower value 1.05 | S. cerevisiae deletion strains, locus YLR058C, strain SHM2 (second series), stronger effect = lower value 0.998 | S. cerevisiae deletion strains, locus YLR085C, strain ARP6, stronger effect = lower value 0.975 | S. cerevisiae deletion strains, locus YLR262C, strain YPT6, stronger effect = lower value 0.989 | S. cerevisiae deletion strains, locus YML094W, strain GIM5, stronger effect = lower value 0.982 | S. cerevisiae deletion strains, locus YMR219W, strain ESC1, stronger effect = lower value 1 | S. cerevisiae deletion strains, locus YMR263W, strain SAP30, stronger effect = lower value 1.01 | S. cerevisiae deletion strains, locus YNL153C, strain GIM3, stronger effect = lower value 1.04 | S. cerevisiae deletion strains, locus YNL298W, strain CLA4 (second series), stronger effect = lower value 1 | S. cerevisiae deletion strains, locus YNL322C, strain KRE1, stronger effect = lower value 1 | S. cerevisiae deletion strains, locus YNR030W, strain Alg12, stronger effect = lower value 1 | S. cerevisiae deletion strains, locus YOL006C, strain TOP1, stronger effect = lower value 1.04 | S. cerevisiae deletion strains, locus YPL055C, strain LGE1, stronger effect = lower value 0.976 | S. cerevisiae deletion strains, locus YPL241C, strain CIN2, stronger effect = lower value 0.999 | S. cerevisiae deletion strains, locus YPR135W, strain CTF4, stronger effect = lower value 1.05 | S. cerevisiae strains, strain wild type, stronger effect = lower value 1

O=C(NC(=O)c1ccccc1Cl)Nc1ccc(OC(F)(F)F)cc1
inactive: S. cerevisiae deletion strains, locus YAL021C, strain ccr4, stronger effect = lower value 1.05 | S. cerevisiae deletion strains, locus YAL026C, strain drs2, stronger effect = lower value 1.02 | S. cerevisiae deletion strains, locus YAL030W, strain snc1, stronger effect = lower value 1.03 | S. cerevisiae deletion strains, locus YBL061C, strain skt5, stronger effect = lower value 1.02 | S. cerevisiae deletion strains, locus YBR009C, strain hhf1, stronger effect = lower value 0.999 | S. cerevisiae deletion strains, locus YBR023C, strain chs3, stronger effect = lower value 1.04 | S. cerevisiae deletion strains, locus YBR171W, strain sec66, stronger effect = lower value 1.05 | S. cerevisiae deletion strains, locus YBR231C, strain swc5, stronger effect = lower value 1.06 | S. cerevisiae deletion strains, locus YBR279W, strain paf1, stronger effect = lower value 1.01 | S. cerevisiae deletion strains, locus YCL011C, strain gbp2, stronger effect = lower value 1.04 | S. cerevisiae deletion strains, locus YCL016C, strain dcc1, stronger effect = lower value 1.04 | [1] 1.04 | S. cerevisiae deletion strains, locus YCL069W, strain vba3, stronger effect = lower value 1.04 | S. cerevisiae deletion strains, locus YCR088W, strain abp1, stronger effect = lower value 1.03 | S. cerevisiae deletion strains, locus YDL005C, strain med2, stronger effect = lower value 1.05 | S. cerevisiae deletion strains, locus YDL040C, strain nat1, stronger effect = lower value 1.03 | S. cerevisiae deletion strains, locus YDR001C, strain nth1, stronger effect = lower value 1.02 | S. cerevisiae deletion strains, locus YDR069C, strain doa4, stronger effect = lower value 1.06 | S. cerevisiae deletion strains, locus YDR137W, strain rgp1, stronger effect = lower value 1.06 | S. cerevisiae deletion strains, locus YDR159W, strain sac3, stronger effect = lower value 1.04 | S. cerevisiae deletion strains, locus YDR195W, strain ref2 1.11 | S. cerevisiae deletion strains, locus YDR297W, strain sur2, stronger effect = lower value 1.03 | S. cerevisiae deletion strains, locus YDR334W, strain swr1, stronger effect = lower value 1.04 | S. cerevisiae deletion strains, locus YDR335W, strain msn5, stronger effect = lower value 1.04 | S. cerevisiae deletion strains, locus YDR392W, strain spt3, stronger effect = lower value 1.01 | S. cerevisiae deletion strains, locus YEL003W, strain gim4, stronger effect = lower value 1.03 | S. cerevisiae deletion strains, locus YEL037C, strain rad23, stronger effect = lower value 1.03 | S. cerevisiae deletion strains, locus YEL061C, strain CIN8 (second series), stronger effect = lower value 1.03 | S. cerevisiae deletion strains, locus YER015W, strain faa2, stronger effect = lower value 1.02 | S. cerevisiae deletion strains, locus YER016W, strain bim1, stronger effect = lower value 1.03 | S. cerevisiae deletion strains, locus YER111C, strain swi4, stronger effect = lower value 1.04 | S. cerevisiae deletion strains, locus YER155C, strain BEM2 (second series), stronger effect = lower value 1.07 | S. cerevisiae deletion strains, locus YFR010W, strain ubp6, stronger effect = lower value 1.03 | S. cerevisiae deletion strains, locus YGL167C, strain pmr1, stronger effect = lower value 1.03 | S. cerevisiae deletion strains, locus YGL173C, strain kem1, stronger effect = lower value 1.05 | S. cerevisiae deletion strains, locus YGL227W, strain vid30, stronger effect = lower value 1.03 | S. cerevisiae deletion strains, locus YGL240W, strain doc1, stronger effect = lower value 1.04 | S. cerevisiae deletion strains, locus YGL253W, strain hxk2, stronger effect = lower value 1.03 | S. cerevisiae deletion strains, locus YHR013C, strain ard1, stronger effect = lower value 1.09 | S. cerevisiae deletion strains, locus YHR027C, strain rpn1, stronger effect = lower value 1.04 | [2] 1.07 | S. cerevisiae deletion strains, locus YHR079C, strain IRE1, stronger effect = lower value 1.07 | S. cerevisiae deletion strains, locus YHR142W, strain chs7, stronger effect = lower value 1.01 | S. cerevisiae deletion strains, locus YJL092W, strain hpr5, stronger effect = lower value 1.03 | S. cerevisiae deletion strains, locus YJL095W, strain BCK1 (second series), stronger effect = lower value 1.02 | S. cerevisiae deletion strains, locus YJL095W, strain BCK1, stronger effect = lower value 1.06 | S. cerevisiae deletion strains, locus YJL115W, strain asf1, stronger effect = lower value 1.03 | S. cerevisiae deletion strains, locus YJL129C, strain trk1, stronger effect = lower value 1.08 | S. cerevisiae deletion strains, locus YJL154C, strain vps35, stronger effect = lower value 1.04 | S. cerevisiae deletion strains, locus YJL164C, strain tpk1, stronger effect = lower value 1.02 | S. cerevisiae deletion strains, locus YJL166W, strain qcr8, stronger effect = lower value 1.05 | S. cerevisiae deletion strains, locus YJL187C, strain SWE1, stronger effect = lower value 1.03 | S. cerevisiae deletion strains, locus YJR066W, strain TOR1, stronger effect = lower value 0.971 | S. cerevisiae deletion strains, locus YKL160W, strain elf1, stronger effect = lower value 1.05 | S. cerevisiae deletion strains, locus YKR026C, strain gcn3, stronger effect = lower value 1.04 | S. cerevisiae deletion strains, locus YKR091W, strain srl3, stronger effect = lower value 1.03 | S. cerevisiae deletion strains, locus YLL001W, strain dnm1, stronger effect = lower value 1.06 | S. cerevisiae deletion strains, locus YLL026W, stronger effect = lower value 1.02 | S. cerevisiae deletion strains, locus YLL041C, strain sdh2, stronger effect = lower value 1.03 | S. cerevisiae deletion strains, locus YLR027C, strain aat2, stronger effect = lower value 1.04 | S. cerevisiae deletion strains, locus YLR113W, strain HOG1, stronger effect = lower value 1.07 | S. cerevisiae deletion strains, locus YLR221C, strain rsa3, stronger effect = lower value 1.05 | S. cerevisiae deletion strains, locus YLR258W, strain gsy2, stronger effect = lower value 1.02 | S. cerevisiae deletion strains, locus YLR262C, strain YPT6 (second series), stronger effect = lower value 1.06 | S. cerevisiae deletion strains, locus YLR320W, strain mms22, stronger effect = lower value 1.06 | S. cerevisiae deletion strains, locus YLR342W, strain FKS1, stronger effect = lower value 1.04 | S. cerevisiae deletion strains, locus YLR357W, strain rsc2, stronger effect = lower value 1.07 | S. cerevisiae deletion strains, locus YLR370C, strain arc18, stronger effect = lower value 1.04 | S. cerevisiae deletion strains, locus YLR384C, strain iki3, stronger effect = lower value 1.03 | S. cerevisiae deletion strains, locus YML120C, strain ndi1, stronger effect = lower value 1.03 | S. cerevisiae deletion strains, locus YMR058W, strain fet3, stronger effect = lower value 1.03 | S. cerevisiae deletion strains, locus YMR125W, strain sto1, stronger effect = lower value 1.06 | S. cerevisiae deletion strains, locus YMR129W, stronger effect = lower value 1.03 | S. cerevisiae deletion strains, locus YMR205C, strain PFK2, stronger effect = lower value 1.07 | S. cerevisiae deletion strains, locus YMR231W, strain pep5, stronger effect = lower value 1.03 | S. cerevisiae deletion strains, locus YNL071W, strain lat1, stronger effect = lower value 1.05 | S. cerevisiae deletion strains, locus YNL183C, strain NPR1, stronger effect = lower value 0.985 | S. cerevisiae deletion strains, locus YNL209W, strain ssb2, stronger effect = lower value 1.03 | S. cerevisiae deletion strains, locus YNL248C, strain rpa49, stronger effect = lower value 1.07 | S. cerevisiae deletion strains, locus YNL322C, strain KRE1 (second series), stronger effect = lower value 1.05 | S. cerevisiae deletion strains, locus YNR049C, strain mso1, stronger effect = lower value 1.03 | S. cerevisiae deletion strains, locus YOR001W, strain rrp6, stronger effect = lower value 1.01 | S. cerevisiae deletion strains, locus YOR070C, strain gyp1, stronger effect = lower value 1.05 | S. cerevisiae deletion strains, locus YOR080W, strain dia2, stronger effect = lower value 1.05 | S. cerevisiae deletion strains, locus YOR083W, strain WHI5, stronger effect = lower value 1.05 | S. cerevisiae deletion strains, locus YOR106W, strain vam3, stronger effect = lower value 1.07 | S. cerevisiae deletion strains, locus YOR231W, strain MKK1, stronger effect = lower value 1.07 | S. cerevisiae deletion strains, locus YOR265W, strain rbl2, stronger effect = lower value 1.03 | S. cerevisiae deletion strains, locus YOR270C, strain vph1, stronger effect = lower value 1.1 | S. cerevisiae deletion strains, locus YOR290C, strain snf2, stronger effect = lower value 1.07 | S. cerevisiae deletion strains, locus YPL051W, strain arl3, stronger effect = lower value 1.07 | S. cerevisiae deletion strains, locus YPL078C, strain atp4, stronger effect = lower value 1.06 | S. cerevisiae deletion strains, locus YPL106C, strain sse1, stronger effect = lower value 1.02 | S. cerevisiae deletion strains, locus YPL240C, strain hsp82, stronger effect = lower value 1.01 | S. cerevisiae deletion strains, locus YPL256C, strain CLN2, stronger effect = lower value 1.11
